From PubChem BioAssay (Tox21)
Records with an inconclusive call do not appear. Active and inactive are the calls of the source. Unless noted, the call rests on the fitted dose curve.

Key:
[1] = Nuclear factor erythroid 2-related factor 2/antioxidant responsive element (Nrf2/ARE) small molecule agonists: qHTS cell viability counter screen in human keratinocytes (AID 1919968; active means well fitted curve in the direction sought with a large enough effect in the repeat runs; an effect the other way counts as inactive or inconclusive; further: nearly all actives have a fitted effect of over 55% in size)
Procedure, shortened: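 Parallel cytotoxicity read: KeratinoSens HaCaT cells, compound treatment 23 h, viability by CellTiter-Fluor fluorescence 1 h post-reagent.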

[2] = Nuclear factor erythroid 2-related factor 2/antioxidant responsive element (Nrf2/ARE) small molecule agonists: luciferase reporter gene qHTS assay in human keratinocytes (AID 1919969); further: nearly all actives have a fitted effect of over 35% in size
[3] = target: Gonadotropin-releasing hormone receptor (Homo sapiens) (UniProt P30968); assay: Human gonadotropin-releasing hormone receptor (GnRHR) small molecule agonists, calcium flux assay in GnRHR-HEK293 cells (AID 1920063); further: nearly all actives have a fitted effect of over 35% in size
Chain of Gonadotropin-releasing hormone receptor (Homo sapiens) (P30968 whole entry, looked up): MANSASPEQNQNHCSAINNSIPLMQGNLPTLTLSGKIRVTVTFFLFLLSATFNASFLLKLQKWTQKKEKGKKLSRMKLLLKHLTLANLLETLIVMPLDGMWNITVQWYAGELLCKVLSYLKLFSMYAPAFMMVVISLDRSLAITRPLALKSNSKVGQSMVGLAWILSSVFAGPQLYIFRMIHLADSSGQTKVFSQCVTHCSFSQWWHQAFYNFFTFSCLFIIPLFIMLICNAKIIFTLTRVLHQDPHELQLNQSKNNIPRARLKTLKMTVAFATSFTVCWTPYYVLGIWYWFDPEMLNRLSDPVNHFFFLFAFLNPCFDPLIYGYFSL
Procedure, shortened: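 Calcium flux, agonist mode, human GnRHR stably integrated in HEK293; dye 1 h at 37 C before compound; Ex/Em=480/540 kinetic read, 3 min; 15 concentrations, triplicate.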

[4] = target: KiSS-1 receptor (Homo sapiens) (UniProt Q969F8); assay: Human kisspeptin (KISS1R) small molecule agonists, calcium flux assay in KISS1R-HEK293 cells (AID 1920064; active means well fitted curve in the direction sought with a large enough effect in the repeat runs; an effect the other way counts as inactive or inconclusive)
Chain of KiSS-1 receptor (Homo sapiens) (Q969F8 whole entry, looked up): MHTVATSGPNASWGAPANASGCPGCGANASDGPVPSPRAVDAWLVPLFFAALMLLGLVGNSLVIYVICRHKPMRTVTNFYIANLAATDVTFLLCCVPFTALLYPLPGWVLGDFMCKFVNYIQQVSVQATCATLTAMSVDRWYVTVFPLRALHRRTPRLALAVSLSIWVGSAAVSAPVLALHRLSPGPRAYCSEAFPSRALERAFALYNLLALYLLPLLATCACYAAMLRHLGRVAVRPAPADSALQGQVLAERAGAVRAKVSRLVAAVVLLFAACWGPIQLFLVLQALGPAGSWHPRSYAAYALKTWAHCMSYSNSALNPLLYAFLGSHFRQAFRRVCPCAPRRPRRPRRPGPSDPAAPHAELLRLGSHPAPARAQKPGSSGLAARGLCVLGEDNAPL
Procedure, shortened: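 Triplicate 15-concentration series were applied to dye-loaded human KISS1R HEK293 cells, and agonist-evoked calcium fluorescence was captured for 3 min.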

[5] = G protein-coupled receptor (GPCR) small molecule agonists, calcium flux assay: HEK293 wild type cell line counter screen (AID 1920065)
Procedure, shortened: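 Non-specific calcium responders were flagged by adding DMSO-dissolved compounds to dye-loaded cells and reading 480/540 nm fluorescence each second for 3 min; ATP served as positive control.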

[6] = p53 small molecule agonists, cell-based qHTS assay with human liver microsomes (AID 1963577)
Procedure, shortened: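 Cells carrying a p53-responsive bla reporter were rested 5 h (37 C, 5% CO2) before compound transfer. Human liver microsomes plus NADPH, 0.5 mg/mL final apiece, supplied metabolism during the 16 h 37 C exposure.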

[7] = p53 small molecule agonists, cell-based qHTS assay with rat liver microsomes (AID 1963578)
Procedure, shortened: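 Fluorescence from a beta-lactamase reporter under a p53 response element was measured after cells had been incubated 16 h at 37 C with test compound and rat liver microsomes plus NADPH (0.5 mg/mL final each).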

[8] = p53 small molecule agonists, cell-based qHTS assay with human liver microsomes: qHTS cell viability counter screen (AID 1963579); further: nearly all actives have a fitted effect of over 45% in size
Procedure, shortened: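 Seed p53RE-bla cells at 4,000 per well; incubate 5 h at 37 C; add compound, human liver microsomes and NADPH; incubate 16 h at 37 C; add CellTiter-Glo; after 30 min at room temperature, read luminescence.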

[9] = p53 small molecule agonists, cell-based qHTS assay with rat liver microsomes: qHTS cell viability counter screen (AID 1963580); further: nearly all actives have a fitted effect of over 45% in size
Procedure, shortened: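 After the beta-lactamase ratio was read, CellTiter-Glo was added to the same wells and luminescence measured at 30 min; cells had been treated 16 h at 37 C with compounds, rat liver microsomes and NADPH (0.5 mg/mL final each).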

[10] = p53 small molecule agonists, cell-based qHTS assay: qHTS cell viability counter screen (AID 1963581); further: nearly all actives have a fitted effect of over 45% in size
Procedure, shortened: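 Multiplexed with the reporter read, a CellTiter-Glo step (30 min, room temperature) gauges ATP-based viability of HCT-116 p53RE-bla cells after 16 h compound incubation at 37 C.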

[11] = p53 small molecule agonists, cell-based qHTS assay (AID 1963582; active means well fitted activation curve with a large enough effect in the signal ratio in the repeat runs, not every such curve was filed as active; the % refers to the signal ratio)
Procedure, shortened: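 Beta-lactamase reporter cells (p53RE-bla) treated with compounds for 16 h at 37 C; FRET substrate, 2 h, room temperature; fluorescence intensity.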

[12] = target: 5-hydroxytryptamine receptor 2A (Homo sapiens) (UniProt P28223); assay: 5-hydroxytryptamine receptor 2A (HTR2A) small molecule antagonists, cell-based qHTS assay (AID 1963586); further: nearly all actives have a fitted effect of over 45% in size
Chain of 5-hydroxytryptamine receptor 2A (Homo sapiens) (P28223 whole entry, looked up): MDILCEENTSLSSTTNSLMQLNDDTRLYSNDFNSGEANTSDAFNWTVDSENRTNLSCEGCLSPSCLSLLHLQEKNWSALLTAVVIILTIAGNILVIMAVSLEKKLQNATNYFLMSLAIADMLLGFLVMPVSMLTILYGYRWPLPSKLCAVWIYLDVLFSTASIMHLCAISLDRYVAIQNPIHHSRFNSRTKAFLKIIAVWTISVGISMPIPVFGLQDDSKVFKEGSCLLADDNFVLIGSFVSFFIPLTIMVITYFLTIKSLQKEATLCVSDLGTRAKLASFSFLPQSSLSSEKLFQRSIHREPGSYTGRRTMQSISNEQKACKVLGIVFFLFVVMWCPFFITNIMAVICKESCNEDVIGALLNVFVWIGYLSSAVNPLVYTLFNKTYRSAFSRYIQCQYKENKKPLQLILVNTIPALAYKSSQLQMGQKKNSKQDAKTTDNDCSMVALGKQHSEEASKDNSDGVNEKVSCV
Procedure, shortened: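 CHO cells stably expressing human HTR2A were plated for 18 h at 37 C, then loaded with calcium dye for 1 h. Compounds were preincubated 5 min at room temperature before DOI (4 nM solution) was added. Kinetic fluorescence was read for 3 min.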

[13] = target: 5-hydroxytryptamine receptor 2A (Homo sapiens) (UniProt P28223); assay: 5-hydroxytryptamine receptor 2A (HTR2A) small molecule agonists, cell-based qHTS assay (AID 1963587); further: nearly all actives have a fitted effect of over 30% in size
Procedure, shortened: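 CHO cells stably expressing human HTR2A, plated 18 h, loaded with calcium dye 1 h at 37 C. Agonist mode: compounds added and intracellular calcium fluorescence recorded kinetically for 2 min at 1 sec intervals.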

[14] = target: Muscarinic acetylcholine receptor M1 (Homo sapiens) (UniProt P11229); assay: Cholinergic receptor muscarinic 1 (CHRM1) small molecule antagonists, cell-based qHTS assay (AID 1963588); further: nearly all actives have a fitted effect of over 40% in size
Chain of Muscarinic acetylcholine receptor M1 (Homo sapiens) (P11229 whole entry, looked up): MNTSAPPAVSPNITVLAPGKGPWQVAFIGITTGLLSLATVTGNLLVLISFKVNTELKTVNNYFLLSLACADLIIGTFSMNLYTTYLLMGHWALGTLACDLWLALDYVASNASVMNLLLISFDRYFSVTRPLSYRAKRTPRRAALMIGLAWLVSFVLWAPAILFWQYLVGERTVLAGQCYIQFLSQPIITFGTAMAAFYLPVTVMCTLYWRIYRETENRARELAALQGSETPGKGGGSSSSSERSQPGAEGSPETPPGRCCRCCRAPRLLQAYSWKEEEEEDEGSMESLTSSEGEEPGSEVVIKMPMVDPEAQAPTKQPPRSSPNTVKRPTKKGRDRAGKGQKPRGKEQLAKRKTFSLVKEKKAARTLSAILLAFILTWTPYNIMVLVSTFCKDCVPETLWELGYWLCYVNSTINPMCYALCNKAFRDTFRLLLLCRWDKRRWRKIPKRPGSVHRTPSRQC
Procedure, shortened: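 Compounds were tested at 15 concentrations in three independent runs. Dye-loaded CHRM1-CHO cells were exposed 5 min at room temperature before stimulation by acetylcholine added at 50nM. Intracellular calcium was read kinetically on FDSS for 3 min.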

[15] = target: Muscarinic acetylcholine receptor M1 (Homo sapiens) (UniProt P11229); assay: Cholinergic receptor muscarinic 1 (CHRM1) small molecule agonists, cell-based qHTS assay (AID 1963589); further: nearly all actives have a fitted effect of over 35% in size
Procedure, shortened: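 qHTS, 15-point titration, 3 independent runs: compounds pin-transferred onto dye-loaded CHRM1-CHO cells (human M1), calcium fluorescence followed every second to detect agonism.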

[16] = cAMP Responsive Elements (CRE) small molecule agonists, cell-based qHTS assay (AID 1963590)
Procedure, shortened: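 Quantitative HTS for CRE agonists: HEK 293T CRE-bla cells, overnight plating, 3 h compound incubation at 37 C/5% CO2, then 2 h room-temperature LiveBLAzer B/G FRET substrate loading.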

[17] = cAMP Responsive Elements (CRE) small molecule antagonists, cell-based qHTS assay (AID 1963591; active means well fitted inhibition curve with a large enough effect in the signal ratio in the repeat runs, not every such curve was filed as active; the % refers to the signal ratio)
Procedure, shortened: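 Fluorescence intensity from cleaved LiveBLAzer B/G substrate (2 h, room temperature) quantified CRE-bla activity in HEK 293T cells exposed 3 h to compound with 0.25 uM final NKH477.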

[18] = target: Beta-2 adrenergic receptor (Homo sapiens) (UniProt P07550); assay: Adrenergic beta2 receptor (ADRB2) small molecule antagonists, cell-based qHTS assay (AID 1963592); further: series mostly up to about 92 µM; nearly all actives have a fitted effect of over 50% in size
Chain of Beta-2 adrenergic receptor (Homo sapiens) (P07550 whole entry, looked up): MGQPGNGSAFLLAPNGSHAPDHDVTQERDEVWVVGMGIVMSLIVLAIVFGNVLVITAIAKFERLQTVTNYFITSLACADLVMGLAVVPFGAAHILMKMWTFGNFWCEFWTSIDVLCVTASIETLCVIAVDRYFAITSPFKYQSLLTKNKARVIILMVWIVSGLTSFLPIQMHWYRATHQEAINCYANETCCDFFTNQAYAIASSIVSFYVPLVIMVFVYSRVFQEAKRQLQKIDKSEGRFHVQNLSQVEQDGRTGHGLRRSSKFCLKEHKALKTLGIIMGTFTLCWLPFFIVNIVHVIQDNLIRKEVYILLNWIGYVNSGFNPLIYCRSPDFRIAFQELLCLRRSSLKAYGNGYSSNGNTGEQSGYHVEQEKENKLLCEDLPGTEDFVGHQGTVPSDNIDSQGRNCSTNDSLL
Procedure, shortened: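 Assay format: CHO-ADRB2 cells, 18-20hr seeding at 37C/5% CO2, then compound plus 1nM isoproterenol agonist mix for 0.5hr RT. Homogeneous time-resolved fluorescence cAMP detection after 1hr, expressed as 665/615 nm ratio.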

[19] = target: D(2) dopamine receptor (Homo sapiens) (UniProt P14416); assay: Dopamine D2 receptor (DRD2) small molecule agonists, cell-based qHTS assay (AID 1963594); further: nearly all actives have a fitted effect of over 35% in size
Chain of D(2) dopamine receptor (Homo sapiens) (P14416 whole entry, looked up): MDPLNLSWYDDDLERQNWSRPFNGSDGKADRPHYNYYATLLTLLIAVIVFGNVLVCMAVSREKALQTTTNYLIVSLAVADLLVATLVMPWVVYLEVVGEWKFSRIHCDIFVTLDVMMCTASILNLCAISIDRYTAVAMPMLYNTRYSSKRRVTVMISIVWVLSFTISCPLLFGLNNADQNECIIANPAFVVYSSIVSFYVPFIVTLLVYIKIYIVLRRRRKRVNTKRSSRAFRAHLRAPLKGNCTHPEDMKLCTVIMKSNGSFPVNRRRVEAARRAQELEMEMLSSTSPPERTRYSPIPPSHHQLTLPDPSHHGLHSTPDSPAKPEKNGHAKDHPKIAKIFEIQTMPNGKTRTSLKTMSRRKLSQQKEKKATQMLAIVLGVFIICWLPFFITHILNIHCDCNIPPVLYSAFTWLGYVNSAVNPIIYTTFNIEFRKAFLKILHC
Procedure, shortened: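 HEK293 cells stably expressing human DRD2, pre-treated with PDE inhibitor Ro20-1724 (0.1 mM final) and compound 10 min at room temperature, then stimulated with NKH477 (200nM […]) for 30 min. cAMP read by HTRF (665/620 nm).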

[20] = target: D(2) dopamine receptor (Homo sapiens) (UniProt P14416); assay: Dopamine D2 receptor (DRD2) small molecule antagonists, cell-based qHTS assay (AID 1963595; active means well fitted inhibition curve with a large enough effect in the signal ratio in the repeat runs, with a control signal flat; the % refers to the signal ratio)
Procedure, shortened: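 Readout: HTRF cAMP, cAMP-d2 competing with cellular cAMP for anti-cAMP cryptate, read after 1 h. Cells: DRD2-HEK293. Conditions: 0.1 mM Ro20-1724, 12 nM quinpirole, 200 nM NKH477, 30 min RT.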

Measured: Potency

COc1cc(OC)nc(Sc2cccc(Cl)c2C(=O)O)n1
inactive: all assays above

CC(C(=O)c1ccccc1)N(C)C (centres undefined)
inactive: all assays above

CCN(CCO)CCO
inactive: all assays above

Nc1cc(Cl)cc(C(=O)O)c1Cl
inactive: all assays above

CCC/C=N/O
inactive: all assays above

N#CCCC#N
not listed: [19]
inactive: all other assays above

Nc1ccc(Cl)c(Cl)c1
inactive: all assays above
